Experimental data published in PubChem BioAssay (NCATS).
Records with an inconclusive call do not appear. Calls of active or inactive are those of the source. Unless noted, calls follow the shape of the dose curve; as a rule, active = well fitted cell-killing curve with a large enough effect; inconclusive = small, poorly fitted or top-dose-only effect, or effect the other way; inactive = no such curve, though single readings can be large or run the other way.

Columns and labels:
[1] = Quantitative High-Throughput drug screen in 47 multiple myeloma cell lines against the NCATS MIPE library collection: PE2_PLB cell viability assay (AID 1919869); also: nearly all actives have a fitted effect of over 35% in size; also: potency is read from the fitted curve at half-maximal effect
How it was run: (§1)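 Myeloma cells (500/well) treated with MIPE 4.0 compounds for 48 h at 37 °C, 5% CO2. Viability read as ATP via CellTiter-Glo luminescence after 5 min at RT; DMSO-only wells = 100%, media-only = 0% viability.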

[2] = Quantitative High-Throughput drug screen in 47 multiple myeloma cell lines against the NCATS MIPE library collection: PCM6_Riken cell viability assay (AID 1919870); also: nearly all actives have a fitted effect of over 30% in size; also: potency is read from the fitted curve at half-maximal effect
How it was run: as §1

[3] = Quantitative High-Throughput drug screen in 47 multiple myeloma cell lines against the NCATS MIPE library collection: RPMI8226_ATCC cell viability assay (AID 1919871); also: nearly all actives have a fitted effect of over 30% in size; also: potency is read from the fitted curve at half-maximal effect
How it was run: as §1

[4] = Quantitative High-Throughput drug screen in 47 multiple myeloma cell lines against the NCATS MIPE library collection: OPM2_DSMZ cell viability assay (AID 1919872); also: nearly all actives have a fitted effect of over 30% in size; also: potency is read from the fitted curve at half-maximal effect
How it was run: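 Relative luminescence from CellTiter-Glo served as the viability signal, referenced to DMSO-treated (100%) and cell-free medium (0%) controls. Treatment lasted 48 hours at 37C with 500 cells per well.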

[5] = Quantitative High-Throughput drug screen in 47 multiple myeloma cell lines against the NCATS MIPE library collection: KMS11_JCRBsus cell viability assay (AID 1919873); also: nearly all actives have a fitted effect of over 50% in size; also: potency is read from the fitted curve at half-maximal effect
How it was run: as §1

[6] = Quantitative High-Throughput drug screen in 47 multiple myeloma cell lines against the NCATS MIPE library collection: KMS28BM_JCRB cell viability assay (AID 1919874); also: nearly all actives have a fitted effect of over 35% in size; also: potency is read from the fitted curve at half-maximal effect
How it was run: as §1

[7] = qHTS drug screen for cell cycle checkpoint inhibitors in PARPi-resistant BRCA-mutant ovarian cancer cell lines. (AID 1963452; calls by dose curve); details: PEO1/OlaR viability, CellTiter-Glo luminescence, 96 h, stronger effect = lower value
How it was run: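 PEO1, PEO4 and PEO1/OlaR ovarian cancer cells, 600 per well, exposed 96 h at 37C to a dilution series. Viability read by CellTiter-Glo luminescence, normalized to DMSO and empty wells; activity summarized as Z-AUC.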

[8] = qHTS for identification of novel therapeutic agents for treatment of microphthalmiaassociated transcription factor (MiT) renal cell carcinoma (RCC) (AID 1963991); details: CellTiter-Glo, 48 h, stronger effect = lower value
How it was run: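 Three TFE3-fusion RCC cell lines (UOK109, UOK124, UOK145), 500 cells/well, were exposed to the 1912-compound MIPE 4.0 library for 48 hours at 37 C. Viability was read by CellTiter-Glo luminescence, normalised to DMSO (100%) and empty wells (0%), with 11-concentration curve fits.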

[9] = measured here: PEO1 parental Z-AUC
[10] = TFE3-RCC UOK109 viability, measured here: UOK109 Z-AUC
[11] = TFE3-RCC viability, measured here: UOK124 Z-AUC
[12] = TFE3-RCC viability, measured here: UOK145 Z-AUC

SMILES: Cn1c(=O)c2c(ncn2CC(O)CO)n(C)c1=O (stereo unspecified)
- Potency [1]: inactive
- Potency [2]: inactive
- Potency [3]: inactive
- Potency [4]: inactive
- Potency [5]: inactive
- Potency [6]: inactive
- Z-AUC [7]: 0.897 (inactive)
- Z-AUC [7, 9]: 0.956
- Z-AUC ([7]; measured here: PEO4 Z-AUC): 0.893
- z-score [8, 10]: 0.0441
- z-score [8, 11]: 0.351
- z-score [8, 12]: 0.429

SMILES: Cc1oc(=O)oc1CN1CCN(c2cc3c(cc2F)c(=O)c(C(=O)O)c2n3C(C)S2)CC1 (stereo unspecified)
- Potency [1]: 13.2 µM (active)
- Potency [2]: inactive
- Potency [3]: inactive
- Potency [5]: inactive
- Potency [6]: inactive
- Z-AUC [7]: -0.572 (inactive)
- Z-AUC [7, 9]: -0.35
- Z-AUC ([7]; measured here: PEO4 Z-AUC): -0.652
- z-score [8, 10]: 0.77
- z-score [8, 11]: 0.785
- z-score [8, 12]: 0.456

SMILES: Cc1onc(-c2ccccc2Cl)c1C(=O)N[C@@H]1C(=O)N2[C@@H]1SC(C)(C)[C@@H]2C(=O)O
- Potency [1]: inactive
- Potency [2]: inactive
- Potency [3]: inactive
- Potency [4]: inactive
- Potency [5]: inactive
- z-score [8, 10]: 1.22
- z-score [8, 11]: 0.834
- z-score [8, 12]: 1.69

SMILES: Nc1nc(=S)c2[nH]cnc2[nH]1
- Potency [1]: 1.66 µM (active)
- Potency [2]: 7.43 µM (active)
- Potency [3]: 4.69 µM (active)
- Potency [4]: 3.72 µM (active)
- Potency [5]: 4.18 µM (active)
- Z-AUC [7]: 0.0206 (inactive)
- Z-AUC [7, 9]: -0.887
- Z-AUC ([7]; measured here: PEO4 Z-AUC): -1.01

SMILES: NC(=O)c1ccc2[nH]ccc2c1
- Potency [1]: inactive
- Potency [3]: inactive
- Potency [4]: inactive
- Potency [5]: inactive
- Potency [6]: inactive
- Z-AUC [7]: -0.236 (inactive)
- Z-AUC [7, 9]: -0.451
- Z-AUC ([7]; measured here: PEO4 Z-AUC): -0.798
- z-score [8, 10]: 0.214
- z-score [8, 11]: 0.789
- z-score [8, 12]: -0.184

SMILES: COc1cnc(NS(=O)(=O)c2ccc(N)cc2)nc1
- Potency [1]: inactive
- Potency [3]: inactive
- Potency [4]: inactive

SMILES: COCCCOc1cc(C[C@@H](C[C@H](N)[C@@H](O)C[C@H](C(=O)NCC(C)(C)C(N)=O)C(C)C)C(C)C)ccc1OC
- Potency [1]: inactive
- Potency [3]: inactive
- Potency [4]: inactive
- Potency [5]: inactive
- Z-AUC [7]: 1.16 (inactive)
- Z-AUC [7, 9]: 1.52
- Z-AUC ([7]; measured here: PEO4 Z-AUC): 1.51
- z-score [8, 10]: 1.1
- z-score [8, 11]: 0.318
- z-score [8, 12]: 1.4

SMILES: NC(N)=NC(N)=NCCc1ccccc1
- Potency [1]: 16.6 µM (active)
- Potency [3]: 20.9 µM (active)
- Potency [6]: 7.43 µM (active)
- Z-AUC [7]: 1.13 (inactive)
- Z-AUC [7, 9]: 0.288
- Z-AUC ([7]; measured here: PEO4 Z-AUC): 0.483

SMILES: Nc1ccc(S(=O)(=O)Nc2ccccn2)cc1
- Potency [1]: inactive
- Potency [2]: inactive
- Potency [4]: inactive
- Potency [5]: inactive
- z-score [8, 10]: 1.57
- z-score [8, 11]: 0.543
- z-score [8, 12]: 0.723

SMILES: CCN[C@H]1C[C@H](C)S(=O)(=O)c2sc(S(N)(=O)=O)cc21
- Potency [1]: inactive
- Potency [4]: inactive
- Potency [5]: inactive
- Potency [6]: inactive
- Z-AUC [7]: 1.11 (inactive)
- Z-AUC [7, 9]: 0.588
- Z-AUC ([7]; measured here: PEO4 Z-AUC): 0.622
- z-score [8, 10]: 0.833
- z-score [8, 11]: 0.48
- z-score [8, 12]: 0.605

SMILES: CC(=O)CC(c1ccccc1)c1c(O)c2ccccc2oc1=O (stereo unspecified)
- Potency [1]: inactive
- Potency [3]: inactive
- Potency [5]: inactive
- Potency [6]: inactive
- Z-AUC [7]: 1.13 (inactive)
- Z-AUC [7, 9]: 1.51
- Z-AUC ([7]; measured here: PEO4 Z-AUC): 1.67
- z-score [8, 10]: 0.83
- z-score [8, 11]: 0.655
- z-score [8, 12]: 0.641
